In all, about 3,400 compounds went through this assay and about 840 (25%) were called active. Inconclusive results (about 11%) are left out. These entries were drawn from the full list. Measured potencies and affinities stand elsewhere. A number with no mark means an inactive call.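 Rule for the calls: active = fitted half-maximal concentration of signal decrease at or below twice the sample's top tested concentration; inconclusive = flat curve between -70 and -30 percent, or poor fit; inactive = flat within 30 percent, signal rise, or potency above limit.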

The nature of this test: T. gondii growth inhibition with IFN-gamma, dose response, cell-based, ME49Luc, HeLa, luciferase, 72 h (AID 1259418). The settings on record: T. gondii ME49Luc in IFN-y HeLa, active compounds read low, -100% = high-dose IFN-γ control wells; at 19.5 µM unless noted.
Regarding `CCc1nc(OCC(=O)Nc2cccc(C)c2)c2ccccc2n1`, the max activity was -9.62% [at 1.35 µM].
Take `Cc1cccc(OCC(=O)N2CSC[C@@H]2C(=O)NCCc2csc(-c3ccccc3)n2)c1`: the max activity is -20.7% [at 0.68 µM].
As for `Cc1ccc2c(c1C)-n1cccc1C1(CCN(C(=O)c3c(F)cccc3F)CC1)N2`, the max activity was -8.13% [at 0.16 µM].
Consider `NC(=O)C1(N2CCCCC2)CCN(c2ncc(NC(=O)c3cccs3)cc2C(=O)O)CC1`, for which the max activity was 8.78% [at 0.16 µM].
For `CSc1cccc(NC(=O)Nc2ccc(-c3nc(-c4ccc(C)cc4)co3)cc2)c1` the value was 26.9%.
For `O=C(Cn1c(=O)c(S(=O)(=O)c2ccccc2)cc2ccccc21)NC1CCCCC1` the value was 2.73%; for `Fc1ccc(CSc2nc(NCc3ccco3)c3ccccc3n2)cc1`, -10.7% [at 2.6 µM]; for `Cc1nc(-c2cc(S(=O)(=O)N3CCC(Cc4ccccc4)CC3)c(C)s2)sc1C`, 9.1% [at 0.16 µM].
For `CCOc1ccccc1-c1nc(CSc2nc3c(c(=O)[nH]2)CN(CCOC)CC3)c(C)o1` the value was 20.2% [at 10 µM]; for `CCc1nc(OCC(=O)Nc2ccccc2F)c2ccccc2n1`, 12.8% [at 10 µM].
`COc1ccc(NC(=O)CN2CCC3(CC2)N=C(c2cccc(F)c2)C(=O)N3)cc1Cl`: the max activity is 18.3% [at 5 µM].
For `Cc1ccc(CSC2=Nc3ccccc3C3=NC(CC(=O)NC4CCCCC4)C(=O)N23)c(C)c1` (stereo not drawn) the value was 15.1% [at 5 µM].
For `O=C(CN1CCC2(CC1)N=C(c1ccc(F)cc1)C(=O)N2)Nc1ccccc1C(F)(F)F` the value was 7.82% [at 10 µM]; for `O=C(COc1ccccc1Cl)Nc1cncc(-c2nc3ccccc3o2)c1`, -6.28% [at 2.6 µM]; for `COc1ccc(N(Cc2nc(-c3cccc(C)c3)oc2C)S(=O)(=O)c2ccc(OC)cc2)cc1`, -8.14% [at 0.35 µM].
Regarding `COc1cccc(N(Cc2nc(-c3cccc(Cl)c3)oc2C)S(=O)(=O)c2ccccc2)c1`, the max activity was 9.67% [at 0.68 µM].
`COc1ccc(N(Cc2nc(-c3cccc(Cl)c3)oc2C)S(=O)(=O)c2ccc(OC)cc2)cc1`: the max activity was -8.48% [at 2.6 µM].
For `COc1cccc(N(Cc2nc(-c3ccccc3)oc2C)S(=O)(=O)c2ccccc2)c1` the value was -4.33%; for `COc1ccc(N(Cc2nc(-c3cccc(C)c3)oc2C)S(=O)(=O)c2ccc(C)cc2)cc1`, -7.34% [at 1.35 µM].
For `COc1ccc(CC(=O)N2CCC3(CC2)Nc2cc(F)ccc2-n2cccc23)cc1OC` the value was 6.12% [at 2.6 µM].
As for `COc1ccc(-c2nc3c(s2)CN(S(=O)(=O)c2ccc(C(C)C)cc2)CC3)cc1`, the max activity is 10.1% [at 0.16 µM].
For `CCCN1CCc2nc(SCc3nc(-c4ccc(OCC)c(OC)c4)oc3C)[nH]c(=O)c2C1` the value was 28.6% [at 0.16 µM].
For `Cc1ccc(-c2coc(-c3ccc(NC(=O)Nc4ccc(F)cc4)cc3)n2)cc1` the value was 8.43% [at 10 µM].
For `Cc1c(-c2n[nH]c(=S)n2-c2ccccc2)sc2nc3n(c(=O)c12)CCC3` the value was -9.68% [at 0.16 µM]; for `CCc1cccc(NC(=O)COc2nc(CC)nc3ccccc23)c1`, -10.7% [at 10 µM].
Turning to `Cc1nc(OCC(=O)NCc2ccccc2)c2ccccc2n1`, the max activity is 19.6% [at 0.16 µM].
As for `Cn1cccc1C(=O)Nc1ccc2c(c1)CCC(=O)N2`, the max activity was 85.5%.
For `Cn1c(=O)c(C(=O)Nc2ccccc2)cc2cccnc21` the value was 14.2% [at 2.6 µM].
In the case of `CCc1nc(OCC(=O)Nc2ccccc2Cl)c2ccccc2n1`, the max activity is -7.29% [at 1.35 µM].
For `Cc1nc(C)c(C(=O)N2CCCC2c2nc(-c3ccc(F)cc3F)no2)s1` (stereo not drawn) the value was 25.6% [at 10 µM]; for `CCc1nc(OCC(=O)Nc2c(C)cc(C)cc2C)c2ccccc2n1`, 7.02% [at 2.6 µM].
For `CN1C(=O)c2cc(NC(=O)Cc3cccs3)ccc2OC[C@H]2O[C@@H](CC(=O)NCc3ccc(-c4ccccc4)cc3)CC[C@@H]21` the value was -7.79% [at 1.2 µM]; for `Cc1ccc(CNC(=O)Nc2ccc(-c3nc(-c4ccccc4)co3)cc2)cc1`, 90.3% [at 10 µM].
For `Cc1oc(-c2ccccc2)nc1Cn1nnc(-c2nc(-c3ccccc3Br)no2)c1C` the value was -8.57% [at 0.35 µM]; for `CC(=O)O[C@H]1C[C@@H](OC(C)=O)C(C)(C)C2C[C@@H](OC(C)=O)[C@@]3(C)C4=CC(=O)O[C@@H](c5ccoc5)[C@]4(C)CCC3[C@]21C` (stereo partly drawn), -9.83% [at 5 µM].
With `Cc1ccc(CNC(=O)Nc2ccc(-c3nc(-c4ccc(C)cc4C)co3)cc2)cc1`, the max activity is 14.7% [at 0.16 µM].
For `CCCCC(=O)Nc1ccc(-c2nc(-c3cc(C)ccc3C)co2)cc1` the value was -7.17% [at 5 µM].
On to `O=C1CNC[C@@H]2[C@H](c3ccc(C#Cc4cccnc4)cc3)[C@@H](CO)N12`, for which the max activity is 42.6%.
Regarding `O=C1CNC[C@@H]2[C@H](c3ccc(C#Cc4cccnc4)cc3)[C@H](CO)N12`, the max activity was 36.8%.
For `N#Cc1ccc(-c2ccc([C@H]3[C@@H](CO)N4C(=O)CNC[C@@H]34)cc2)cc1` the value was 52.5%; for `O=C1CC2C(CCN2Cc2ccc(F)cc2)N1CCN1CCOCC1` (stereo not drawn), 15.6% [at 10 µM].
With `Cc1ccc(-c2coc(-c3ccc(NC(=O)c4sccc4C)cc3)n2)c(C)c1`, the max activity is 14.5%.
For `COC[C@H](N)C(=O)N1CCC(Cc2nnc(SC)n2C)CC1` the value was 32.3%; for `Cc1nc(Cn2cnc(-c3nc(C(=O)NCc4cc(F)cc(F)c4)c4ccccn34)c2)cs1`, -10.1%.
For `Cc1ccc(C)c(-c2coc(-c3ccc(NC(=O)Nc4cccc(F)c4)cc3)n2)c1` the value was 9.94% [at 2.6 µM]; for `CC(C)Oc1ccc(NC(=O)c2nc3c(n2C(C)C)CCN(C(=O)c2ccccc2)C3)cc1`, -6.92% [at 2.6 µM]; for `Cc1ccc(-c2nc(Cn3nnc(-c4nc(-c5cccc(C(F)(F)F)c5)no4)c3C)c(C)o2)cc1`, 13.1%.
For `CCOC(=O)CSC1=Nc2ccccc2C2=NC(CC(=O)NCc3ccccc3OC)C(=O)N12` (stereo not drawn) the value was -7.6% [at 0.68 µM]; for `Cc1cccc(-c2nc(Cn3nnc(-c4nc(-c5cccnc5)no4)c3C)c(C)o2)c1`, -5.69% [at 2.6 µM].
As for `O=C(Nc1ccc(-c2nc(-c3ccccc3)co2)cc1)c1ccc(F)cc1`, the max activity was 21.2% [at 1.35 µM].
For `O=C(Nc1ccc(-c2nc(-c3ccccc3)co2)cc1)c1ccc(Cl)cc1` the value was 21.8% [at 5 µM]; for `Cc1ccc(-c2coc(-c3ccc(NC(=O)c4cccc(F)c4)cc3)n2)cc1`, 42.3%; for `O=C(Nc1ccc(-c2nc(-c3ccccc3)co2)cc1)c1ccccc1`, 74.5%.
For `COc1ccc(-c2nc(Cn3nnc(-c4nc(-c5cccc(Cl)c5)no4)c3C)c(C)o2)cc1` the value was -6.44% [at 0.35 µM]; for `Cc1nc(CCNC(=O)C2CCN(S(=O)(=O)c3cc(F)ccc3F)CC2)cs1`, 21.6% [at 2.6 µM].
For `Cc1ccc(C(=O)Nc2c(C(=O)N3CCN(c4ccccn4)CC3)[nH]c3ccccc23)cc1` the value was -27.2%; for `O=C(Cc1cccc(F)c1)Nc1ccc(-c2nc(-c3ccccc3)co2)cc1`, 16.9% [at 2.6 µM].
`Cc1ccc(-c2nc(Cn3nnc(-c4nc(-c5ccc(F)cc5)no4)c3C)c(C)o2)cc1`: the max activity was 22%.
With `CCCC(=O)Nc1ccc(-c2nc(-c3cc(C)ccc3C)co2)cc1`, the max activity was -11.6% [at 1.35 µM].
Take `COCC12CCCOC1CCN(S(=O)(=O)c1cn(C)cn1)C2` (stereo not drawn): the max activity was 18.3%.
For `COC[C@@H]1CCC[C@]12CN(S(=O)(=O)c1cccs1)CCO2` the value was -9.83% [at 0.6 µM].
For `CCSc1ccc(-c2sc(-c3ccc(F)cc3)nc2C)nn1` the value was 31.6%; for `Cc1ccc2[nH]c(C(=O)N3CCN(c4ccccn4)CC3)c(NC(=O)c3ccc(F)cc3)c2c1`, -13.6%.
For `Cc1cccc(C(=O)Nc2c(C(=O)NCc3ccccn3)[nH]c3ccc(C)cc23)c1` the value was 14.8% [at 10 µM]; for `O=C(Nc1c(C(=O)NCc2ccccn2)[nH]c2ccccc12)c1ccc(Cl)cc1`, 9.23% [at 1.35 µM].
Regarding `Cc1ccc(C(=O)Nc2c(C(=O)NCc3ccccn3)[nH]c3ccccc23)cc1`, the max activity is -2.99% [at 0.35 µM].
Regarding `Cc1ccc2[nH]c(C(=O)NCc3ccccn3)c(NC(=O)c3ccc(Cl)cc3)c2c1`, the max activity was 27.1% [at 0.35 µM].
For `Cc1ccc2[nH]c(C(=O)NCc3cccnc3)c(NC(=O)c3ccc(Cl)cc3)c2c1` the value was -12% [at 10 µM]; for `Cc1cccc(C(=O)Nc2c(C(=O)NCc3cccnc3)[nH]c3ccc(C)cc23)c1`, 28.1% [at 5 µM]; for `Cc1ccc(C(=O)Nc2c(C(=O)NCc3cccnc3)[nH]c3ccc(C)cc23)cc1`, 54.9% [at 2.6 µM].
For `Cc1ccc2c(c1C)-n1cccc1C1(CCN(C(=O)Cc3cccs3)CC1)N2` the value was 6.55% [at 0.16 µM]; for `COc1ccc(-c2nc(Nc3cccc(Cl)c3C)c3ccccc3n2)cc1`, 25.3%; for `Cc1ccc(-c2coc(-c3ccc(NC(=O)Nc4cccc(Br)c4)cc3)n2)cc1`, 22.7% [at 0.16 µM].

The record behind these values is PubChem BioAssay AID1259418 (Broad Institute, 2018).
